Laboratory results as given in PubChem BioAssay AID1159580 (chemical genetic matrix, 2015).
Screen size: about 5,500 compounds; about 2,000 (36%) were called active. Inconclusive results (about 18%) are left out. Some of the results follow. A number with no mark means an inactive call. Cut-off read from the data, not from the text of the source: active = normalized growth mostly below about 0.91 (no sharp cut-off); inconclusive = no clear call, values can overlap the other calls; inactive = mostly above about 0.92.

Experiment: chemical genetic growth profiling, strain panel (AID 1159580);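 note: tested at 20 µM; growth read once vehicle control cultures reached saturation at 30 °C; 1 = growth at the plate median or of vehicle wells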
Settings: S. cerevisiae deletion strains, growth OD

O=C(Nc1ccc(OC(F)(F)F)cc1)N1CCN(c2nc(-c3ccccc3)ns2)CC1
normalized growth (locus YAR019C, strain CDC15, stronger effect = lower value): 1 | normalized growth (locus YBL105C, strain PKC1, stronger effect = lower value): 1 | normalized growth (locus YBR135W, strain CKS1, stronger effect = lower value): 0.992 | normalized growth (locus YBR136W, strain MEC1, stronger effect = lower value): 0.992 | normalized growth (locus YBR160W, strain CDC28, stronger effect = lower value): 0.991 | normalized growth (locus YDL017W, strain CDC7, stronger effect = lower value): 0.992 | normalized growth (locus YDL028C, strain MPS1, stronger effect = lower value): 1.01 | normalized growth (locus YDL101C, strain DUN1, stronger effect = lower value): 0.97 | normalized growth (locus YDL108W, strain KIN28, stronger effect = lower value): 0.998 | normalized growth (locus YDL132W, strain cdc53, stronger effect = lower value): 1 | normalized growth (locus YDL214C, strain PRR2, stronger effect = lower value): 0.802 | normalized growth (locus YDR052C, strain DBF4, stronger effect = lower value): 0.992 | normalized growth (locus YDR054C, strain cdc34, stronger effect = lower value): 1 | normalized growth (locus YDR226W, strain ADK1, stronger effect = lower value): 0.995 | normalized growth (locus YDR477W, strain SNF1, stronger effect = lower value): 0.957 | normalized growth (locus YER123W, strain YCK3, stronger effect = lower value): 0.861 | normalized growth (locus YER133W, strain GLC7, stronger effect = lower value): 0.97 | normalized growth (locus YFL009W, strain cdc4, stronger effect = lower value): 0.991 | normalized growth (locus YFL029C, strain CAK1, stronger effect = lower value): 0.989 | normalized growth (locus YFR003C, strain YPI1, stronger effect = lower value): 0.98 | normalized growth (locus YFR019W, strain FAB1, stronger effect = lower value): 0.924 | normalized growth (locus YFR028C, strain CDC14, stronger effect = lower value): 0.997 | normalized growth (locus YGR040W, strain KSS1, stronger effect = lower value): 0.933 | normalized growth (locus YGR052W, strain FMP48, stronger effect = lower value): 0.906 | normalized growth (locus YGR092W, strain DBF2, stronger effect = lower value): 0.898 | normalized growth (locus YHR030C, strain SLT2, stronger effect = lower value): 0.893 | normalized growth (locus YHR079C, strain IRE1, stronger effect = lower value): 0.864 | normalized growth (locus YHR082C, strain KSP1, stronger effect = lower value): 0.905 | normalized growth (locus YHR205W, strain SCH9, stronger effect = lower value): 0.51 (active) | normalized growth (locus YIL147C, strain SLN1, stronger effect = lower value): 0.994 | normalized growth (locus YJL095W, strain BCK1, stronger effect = lower value): 0.91 | normalized growth (locus YJL128C, strain PBS2, stronger effect = lower value): 0.843 | normalized growth (locus YJL157C, strain FAR1, stronger effect = lower value): 0.888 | normalized growth (locus YJR016C, strain ILV3, stronger effect = lower value): 1 | normalized growth (locus YJR066W, strain TOR1 (second series), stronger effect = lower value): 0.858 | normalized growth (locus YJR066W, strain TOR1, stronger effect = lower value): 1.01 | normalized growth (locus YKL048C, strain ELM1, stronger effect = lower value): 0.867 | normalized growth (locus YKL067W, strain YNK1, stronger effect = lower value): 0.844 | normalized growth (locus YKL101W, strain HSL1, stronger effect = lower value): 0.79 | normalized growth (locus YKL193C, strain SDS22, stronger effect = lower value): 0.987 | normalized growth (locus YKL203C, strain TOR2, stronger effect = lower value): 1.01 | normalized growth (locus YLR113W, strain HOG1, stronger effect = lower value): 0.733 (active) | normalized growth (locus YLR133W, strain CKI1, stronger effect = lower value): 0.826 | normalized growth (locus YLR403W, strain SFP1, stronger effect = lower value): 0.905 | normalized growth (locus YML070W, strain DAK1, stronger effect = lower value): 0.856 | normalized growth (locus YMR001C, strain CDC5, stronger effect = lower value): 0.992 | normalized growth (locus YMR205C, strain PFK2 (second series), stronger effect = lower value): 0.793 | normalized growth (locus YMR277W, strain FCP1, stronger effect = lower value): 0.989 | normalized growth (locus YNL006W, strain LST8, stronger effect = lower value): 0.994 | normalized growth (locus YNL020C, strain ARK1, stronger effect = lower value): 0.818 | normalized growth (locus YNL161W, strain CBK1, stronger effect = lower value): 0.983 | normalized growth (locus YNL183C, strain NPR1, stronger effect = lower value): 0.815 | normalized growth (locus YNL207W, strain RIO2, stronger effect = lower value): 0.982 | normalized growth (locus YNL222W, strain SSU72, stronger effect = lower value): 0.994 | normalized growth (locus YNL307C, strain MCK1 (second series), stronger effect = lower value): 0.805 | normalized growth (locus YOL078W, strain AVO1, stronger effect = lower value): 0.997 | normalized growth (locus YOL136C, strain PFK27, stronger effect = lower value): 0.772 | normalized growth (locus YOR061W, strain CKA2, stronger effect = lower value): 0.856 | normalized growth (locus YOR119C, strain RIO1, stronger effect = lower value): 1 | normalized growth (locus YOR231W, strain MKK1, stronger effect = lower value): 0.843 | normalized growth (locus YOR329C, strain SCD5, stronger effect = lower value): 0.984 | normalized growth (locus YPL031C, strain PHO85, stronger effect = lower value): 0.952 | normalized growth (locus YPL153C, strain RAD53, stronger effect = lower value): 0.909 | normalized growth (locus YPL204W, strain HRR25, stronger effect = lower value): 0.941 | normalized growth (locus YPL209C, strain IPL1, stronger effect = lower value): 0.994 | normalized growth (locus YPL256C, strain CLN2, stronger effect = lower value): 0.832 (active) | normalized growth (locus YPR025C, strain CCL1, stronger effect = lower value): 1 | normalized growth (locus YPR106W, strain ISR1, stronger effect = lower value): 0.929 | normalized growth (locus YPR111W, strain DBF20, stronger effect = lower value): 0.925 | normalized growth (strain NNK1, stronger effect = lower value): 0.909 | normalized growth (strain TSCII, stronger effect = lower value): 0.979
